# Experimental data as given in PubChem BioAssay AID1275 (Emory University Molecular Libraries Screening Center, 2008).
# Screen size: about 1,000 compounds; about 160 (16%) were called active. No rule for the calls is given here. This is one part of the list.
# Biological target: Neutrophil cytosol factor 1 (Homo sapiens) (UniProt P14598)
# Assay: blockers of ligand binding to p47phox – biochemical, NADPH oxidase regulatory subunit, fluorescence polarization, dose response (AID 1275)
# Details: at 12.5 µM
# Chain of Neutrophil cytosol factor 1 (Homo sapiens) (P14598 whole entry, looked up): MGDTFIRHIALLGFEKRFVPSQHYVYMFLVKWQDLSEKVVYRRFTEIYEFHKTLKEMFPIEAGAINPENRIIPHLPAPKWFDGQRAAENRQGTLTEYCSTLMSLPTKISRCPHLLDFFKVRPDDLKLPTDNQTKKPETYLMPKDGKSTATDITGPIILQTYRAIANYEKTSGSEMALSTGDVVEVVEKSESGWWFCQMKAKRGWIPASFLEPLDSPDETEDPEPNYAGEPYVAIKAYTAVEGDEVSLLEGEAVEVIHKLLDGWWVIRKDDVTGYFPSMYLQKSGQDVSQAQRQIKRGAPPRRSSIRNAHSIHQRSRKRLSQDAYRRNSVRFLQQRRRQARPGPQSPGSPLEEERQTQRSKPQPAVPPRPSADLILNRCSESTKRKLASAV
row,Structure (SMILES),"percent of control, lower = inhibition"
1,O=C1NC(=O)N(Cc2ccc(F)cc2)C(=O)/C1=C\c1ccc(N2CCCC2)cc1,-40.7 (active)
